Among all 48,000 sequences or so, about 6,100 (13%) were called active. No stated cut-off is given here; in the data, active = GI50 up to about 1.1 µM and inactive = higher. Shown is part of a subset that was picked to be rich in actives. Entries with a potency or affinity are not part of this list.
System: SR

In order of rising GI50:
1. [Bis(aminomethyl)diethylsilane]tetrachloroplatinum(IV), CHEMBL2146203  0.382 µM
2. [Bis(aminomethyl)pentamethylenesilane]tetrachloropaltinum(IV), CHEMBL2146204  0.422 µM
3. [Bis(aminomethyl)tetramethylenesilane]tetrachloropaltinum(IV), CHEMBL2146189  0.499 µM
4. CISPLATIN, CHEMBL11359  0.618 µM
5. [Bis(aminomethyl)pentamethylenesilane]dichloropaltinum(II), CHEMBL2146202  1.49 µM
6. mu-(1,7-nanodiamine-N,N')bis-(cis-aminedichloroplatimum (II)), CHEMBL2146215  2.78 µM
7. [Bis(aminomethyl)dimethylsilane]tetrachloroplatinum(IV), CHEMBL2146190  3.44 µM
8. [Bis(aminomethyl)tetramethylenesilane]dichloropaltinum(II), CHEMBL2146205  3.52 µM
